Results from PubChem BioAssay AID624417 (National Center for Advancing Translational Sciences (NCATS), 2012).
In all, about 410,000 compounds went through this assay and about 6,400 (1.6%) were called active. Roughly 20% stayed inconclusive and do not appear here. The list comes from a sample in which actives are over-represented; it also holds similar structures and randomly drawn compounds. Unmarked numbers belong to inactive results. The call rests on the fitted dose curve; in most records, active means well fitted inhibition curve with a large enough effect; inconclusive means small, poorly fitted or top-dose-only effect; inactive means no such curve, though single readings can be large or run the other way.

Each compound was assayed against Glucagon-like peptide 1 receptor (Homo sapiens) (UniProt P43220) (assay: qHTS of GLP-1 Receptor Inverse Agonists (Inhibition Mode)). Conditions: HEK293 GLP-1R CRE-luciferase, luminescence, 24 h, GLP-1R form is constitutively active; series mostly up to 38.3 µM; activity change, negative = inhibition: at the top concentration.
Chain of Glucagon-like peptide 1 receptor (Homo sapiens) (P43220 whole entry, looked up): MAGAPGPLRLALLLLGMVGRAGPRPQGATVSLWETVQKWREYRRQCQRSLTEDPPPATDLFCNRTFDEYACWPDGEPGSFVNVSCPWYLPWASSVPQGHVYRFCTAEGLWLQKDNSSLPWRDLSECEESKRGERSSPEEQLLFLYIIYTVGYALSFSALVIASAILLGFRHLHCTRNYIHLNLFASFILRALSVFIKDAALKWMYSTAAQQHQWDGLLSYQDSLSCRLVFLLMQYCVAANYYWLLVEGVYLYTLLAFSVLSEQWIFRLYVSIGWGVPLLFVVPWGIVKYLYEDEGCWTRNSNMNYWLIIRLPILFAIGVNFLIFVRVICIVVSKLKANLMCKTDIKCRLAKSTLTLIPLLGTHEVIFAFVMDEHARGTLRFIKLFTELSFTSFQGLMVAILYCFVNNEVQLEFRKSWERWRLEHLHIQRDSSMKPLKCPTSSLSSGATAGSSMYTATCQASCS
How it was run: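 qHTS in 1536-well format: reporter HEK293 cells expressing constitutive GLP-1R activity in DMEM + 10% Nu serum, 24 hr with compounds at 37 deg C, luminescence read after 12 min with detection reagent.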
Further: nearly all actives have a fitted effect of over 55% in size.
On the % scale 0 is the no-effect control and ±100 the full control effect; potency means the concentration at half of the fitted maximal effect.

| SMILES | Potency | activity change, negative = inhibition |
| --- | --- | --- |
| COC(=O)C[C@@H]1C=C[C@@H](NS(=O)(=O)c2cccc(OC)c2)[C@@H](CO)O1 | – | 19.5% |
| CCOc1cccc(-n2nnnc2-c2ccc(OC)cc2)c1 | 2.51 µM (active) | – |
| Cn1c(Nc2ccc(F)cc2)nc2cc(-c3ccsc3)sc2c1=O | – | 13.3% |
| CC(=O)Nc1ccc(C=Cc2ccc([N+](=O)[O-])cc2)cc1 | – | 9.15% |
| COc1ccc(-c2sc3ccccc3c2-c2ccc(OCCN3CCOCC3)cc2)cc1 | – | 5.48% |
| CC(C)(C)S(=O)N1Cc2cc(C(=O)NCCCN3CCOCC3)nc(-c3cccc(-c4cc5ccccc5o4)c3)c2[C@H]1CCO (some centres not stated) | – | 4.49% |
| CCC[C@@H]1C[C@@]1(CCC)[C@@H](NC(=O)c1ccccc1)c1ccc(C(=O)OC)cc1 | 5.01 µM (active) | – |
| CC1(C(=O)NCc2ccccc2)CN(S(C)(=O)=O)CC(=O)N1CC(F)(F)F (configuration not stated) | – | -0.0418% |
| C[C@H]1CN([C@@H](C)CO)C(=O)c2cc(C3=CCCCC3)cnc2O[C@@H]1CN(C)C(=O)Cc1ccccc1 | – | -17.6% |
| Cc1ccc(NC(=O)Cn2sc3ccccc3c2=O)cc1 | – | -7.13% |
| O=C1c2ccccc2C(=O)N1Cc1cc(-c2ccccc2Cl)no1 | – | 9.44% |
| COc1ccc(CCNC(=O)C(=O)NCC2CCCN2S(=O)(=O)c2cccs2)cc1OC (configuration not stated) | – | 12.1% |
| CC1=NN(c2cccc(Cl)c2)C(=O)C12CC(C)=C(C)CS2 (configuration not stated) | 10 µM (active) | – |
| Cc1cccc(NC(=O)c2cccc(S(=O)(=O)N3CCCC3)c2)n1 | – | -2.27% |
| Cc1cc(Cl)ccc1OCCCC(=O)NCc1ccccn1 | – | 15.3% |
| Cc1cccc(Nc2nc(-c3ccccc3)cs2)n1 | 3.16 µM (active) | – |
| CCc1cccc(NC(=O)CN(c2ccc(C)c(C)c2)S(=O)(=O)c2ccsc2C(=O)OC)c1 | – | 8.25% |
| CCn1c(C(O)c2cc(OC)ccc2OC)nc2ccccc21 (configuration not stated) | – | -3.45% |
| CCCC(=O)C1CCN(Cc2ccccc2)CC1 | – | -6.46% |
| CC(=O)Nc1ccc(-c2ccnc3c2CC(C(=O)NC(C)C)O3)cc1 (configuration not stated) | – | 16.4% |
| Cc1ccc(S(=O)(=O)N(CC(=O)N2CCc3ccccc3C2)c2cccc(Cl)c2)cc1 | 8.91 µM (active) | – |
| CCOC(=O)N1CCN(C(=O)c2ccc(S(=O)(=O)Nc3cccc(C(F)(F)F)c3)cc2)CC1 | – | -8.41% |
| Cc1cccc(S(=O)(=O)N(C)C[C@@H]2OCc3cnnn3CCCC(=O)N([C@H](C)CO)C[C@@H]2C)c1 | – | 4.72% |
| CCC1OC(C2CC2)CC2=C1C(=O)OC(C)(C)O2 (configuration not stated) | – | 14.6% |

| SMILES | Potency | activity change, negative = inhibition |
| --- | --- | --- |
| CCOc1cc(/C=N/NC(=O)c2c(C)nc3ccc(Cl)cn23)ccc1O | – | 1.83% |
| O=C(CN1CCCCCC1)Nc1ccc(Br)cc1[N+](=O)[O-] | – | -24.9% |
| CC1(C2CC2)NC(=O)N(CC(=O)N2CCN(c3ccccc3F)CC2)C1=O (configuration not stated) | – | 3.81% |
| COc1ccc(C(O)c2nc(-c3ccc(OC)nc3)cs2)cc1 (configuration not stated) | – | -6.1% |
| Cc1csc(=O)n1CCC(=O)OCC(=O)Nc1ccc(N2CCOCC2)cc1 | – | 1.06% |
| COc1c(C)cc(C(O)c2ncc(-c3cccc(C(F)(F)F)c3)[nH]2)cc1C (configuration not stated) | 12.6 µM (active) | – |
| Cc1cc(C)c(NC(=O)C[N+](C)(C)CC(O)COc2cccc3ccccc23)c(C)c1 (configuration not stated) | – | -10.9% |
| CCCNC(=O)c1cc(C2CCCCN2S(=O)(=O)c2ccc(C#N)cc2)on1 (configuration not stated) | – | 10.6% |
| COc1ccc(CN2C(=O)C(CC(=O)NCc3cccc4ccccc34)CC(C(=O)N3CCOCC3)=C2C)cc1 (configuration not stated) | – | 0.691% |
| CCCC(=O)N1CCC1(C)C(=O)NS(=O)(=O)c1ccc(Cl)cc1 (configuration not stated) | – | 4.5% |
| Cc1nc(Nc2ccccc2F)c2nnn(Cc3ccccc3Cl)c2n1 | – | 28.2% |
| COCCNC(=O)C1(C)CCCN(Cc2cccc(F)c2)C1 (configuration not stated) | – | -17.9% |
| CC(C)CCNC(=O)c1[nH]c(C(F)(F)F)nc1-c1ccccc1 | – | -2.13% |
| COc1ccc(CC(=O)N/N=C/c2cc([N+](=O)[O-])cc(Br)c2O)cc1 | – | -4.66% |
| CCCCn1nnnc1C1(C)CCC(=O)N1Cc1ccc(OC)c(OC)c1 (configuration not stated) | – | 11.4% |
| C=CCOc1ccccc1CNn1c(C)n[nH]c1=S | – | -10.3% |
| CCN(CC)C(=O)C1=C(C)N(Cc2ccc(OC)cc2)C(=O)C(CC(=O)NCc2ccco2)C1 (configuration not stated) | – | -10.6% |
| CC1CCN(Cc2nc(-c3ccc(Cl)cc3)no2)CC1 | – | -29.5% |
| CCC(C(=O)Nc1c(C)cccc1C)n1c(-c2cc(C)cs2)nc2ccccc21 (configuration not stated) | – | -9.76% |
| Cc1ccc(Nc2ccc3cc(S(=O)(=O)N4CCCCC4)ccc3n2)cc1F | 2.82 µM (active) | – |
| COc1ccc(C(=O)O)cc1S(=O)(=O)NC1CCN(Cc2ccccc2)CC1 | – | 7.59% |
| Cc1noc(C)c1CSCC(=O)Nc1nc2ccc(Oc3ccccc3)cc2s1 | 7.94 µM (active) | – |
| Cc1ccc(-n2cc3ccc([N+](=O)[O-])cc3n2)cc1 | – | -54% |
